Assay in all cases: NCI-60 one-dose screen, 48 h (100 = growth as untreated, 0 = no growth, -100 = all killed)
One assay relates to HCT-15 colon. As to conditions: 10 µM.
The subject of another assay is HT29 colon. As to conditions: 10 µM.
In the next assay the test system is SNB-75 CNS. As to conditions: 10 µM.
In a further assay the test system is SNB-19 CNS. As to conditions: 10 µM.
For a further assay, the system named is U251 CNS. The conditions noted are these: 10 µM.
Another assay has as its system PC-3 prostate. The conditions noted are these: 10 µM.
The test system of the next assay is SK-MEL-5 melanoma. The conditions noted are these: 10 µM.
The subject of another assay is UACC-62 melanoma. As to conditions: 10 µM unless noted.
The subject of the next assay is LOX IMVI melanoma. As to conditions: 10 µM.
In a further assay the test system is SK-MEL-28 melanoma. As to conditions: 10 µM.

About 83,000 compounds went through this panel and 20% of them were active in at least one assay; those are over-represented in the sample as a whole.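 For each line, cells grew in 96-well plates with the test compound present at a single concentration for 48 hours.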 Values without a mark were called inactive. The source made the active and inactive calls. How the source made its calls: active means growth percent below 10; inactive means the rest. Where a SMILES comes first, the peptide text is derived from it. Bridges are numbered along the chain shown (N, C = ends). [ ]: non-standard residue; d: D form. The star is where a group is joined. ξ: configuration not given here. ξNMePhe(4-NMe2) = CNC(Cc1ccc(N(C)C)cc1)C(=O)O; Picolinoyl(3-OH) = O=C(c1ncccc1O)*; ξPip(4-oxo) = O=C1CCNC(C(=O)O)C1; Phg = N[CH](C(=O)O)c1ccccc1; Abu = CC[CH](N)C(=O)O

`O=[N+]([O-])c1ccc(O)c(S(=O)(=O)O)c1`: the growth in the assay on HCT-15 colon is 98.1%; in the assay with HT29 colon, 104%; in the assay on SNB-75 CNS it was 98.6%; with SNB-19 CNS, 105%; in the assay with U251 CNS it was 102%; in the assay with PC-3 prostate, 97.3%. For the same molecule, the growth in the assay on SK-MEL-5 melanoma was 121%; in the assay with UACC-62 melanoma it was 97.5%; in the assay on LOX IMVI melanoma it was 98.2%; in the assay with SK-MEL-28 melanoma it was 116%.

For `CO[C@H]1C[C@@H]2CC[C@@H](C)[C@@](O)(O2)C(=O)C(=O)N2CCCC[C@H]2C(=O)O[C@H]([C@H](C)C[C@@H]2CC[C@@H](O)[C@H](OC)C2)CC(=O)[C@H](C)C=C(C)[C@@H](O)[C@@H](OC)C(=O)[C@H](C)C[C@H](C)/C=C/C=C/C=C1C`, the growth with HCT-15 colon is 42.7%; in the assay on HT29 colon, 45.3%; in the assay on SNB-75 CNS, 13.3%; in the assay with SNB-19 CNS, 46.2%; in the assay on U251 CNS, 51.8%; in the assay with PC-3 prostate it was 44%. The figures for the growth with SK-MEL-5 melanoma, in the assay on UACC-62 melanoma and in the assay on LOX IMVI melanoma were 24.8%, 43.8% and 51.9%, respectively.

`Cc1nc2ccccc2c2nnc(SCC(=O)N(Cc3ccccc3)c3ccccc3)n12`: the growth is 90.4% with HCT-15 colon; 96.1% with HT29 colon; 90.4% with SNB-75 CNS; 102% in the assay with SNB-19 CNS; 98% in the assay with U251 CNS; 84.1% in the assay with PC-3 prostate. The growth with SK-MEL-5 melanoma is 45.1%; in the assay on UACC-62 melanoma it was 84.7%; in the assay on LOX IMVI melanoma, 91.6%; in the assay on SK-MEL-28 melanoma it was 109%.

For `Cc1cc(N)c(S(=O)(=O)O)c(N)c1`, the growth was 105% in the assay on HCT-15 colon; 111% in the assay on HT29 colon; 98.8% with SNB-75 CNS; 90.7% with SNB-19 CNS; 98.7% in the assay with U251 CNS; 85.4% in the assay on PC-3 prostate. For the same molecule, the growth in the assay with SK-MEL-5 melanoma was 104%; in the assay on UACC-62 melanoma, 92.4%; in the assay with LOX IMVI melanoma it was 94%; with SK-MEL-28 melanoma it was 104%.

For `COC(=O)c1ccc(NC(=O)CCl)cc1`, the growth was 61.7% with HCT-15 colon; 76.3% with HT29 colon; 83% with SNB-75 CNS; 92.7% in the assay with SNB-19 CNS; 26.2% with U251 CNS; 78.2% in the assay with PC-3 prostate. Further, the growth is 80.6% in the assay with SK-MEL-5 melanoma, 72.2% in the assay on UACC-62 melanoma, -19.8% (active) with LOX IMVI melanoma and 101% in the assay with SK-MEL-28 melanoma.

For `CCC1NC(=O)C(NC(=O)c2ncccc2O)C(C)OC(=O)C(c2ccccc2)NC(=O)C2CC(=O)CCN2C(=O)C(Cc2ccc(N(C)C)cc2)N(C)C(=O)C2CCCN2C1=O` (stereo unspecified) (tested in a mixture with another compound) ({Picolinoyl(3-OH)}-T[Abu]P[ξNMePhe(4-NMe2)][ξPip(4-oxo)][Phg]; ester 1-C; configuration not given here), the growth was 79.3% in the assay on HCT-15 colon; 43.6% in the assay on HT29 colon; 45.4% in the assay on SNB-75 CNS; 78.4% in the assay with SNB-19 CNS; 64.9% with U251 CNS; 55.5% in the assay with PC-3 prostate. Moreover, the growth in the assay with SK-MEL-5 melanoma was -21.7% (active); in the assay with UACC-62 melanoma, 50.9%; with LOX IMVI melanoma it was 49.2%.

In the case of `O=C(O)COCC(=O)O`, the growth in the assay on HCT-15 colon was 103%; in the assay with HT29 colon, 105%; in the assay with SNB-75 CNS, 81.4%; with SNB-19 CNS, 108%; with U251 CNS, 94.7%; in the assay on PC-3 prostate, 97%. For the same molecule, the growth with SK-MEL-5 melanoma is 102%; with UACC-62 melanoma, 111%; with LOX IMVI melanoma it was 101%; with SK-MEL-28 melanoma it was 98.3%.

In the case of `COc1ccccc1N=Nc1c(O)ccc2cc(S(=O)(=O)O)ccc12`, the growth in the assay on HCT-15 colon was 107%; in the assay with HT29 colon it was 96.7%; in the assay on SNB-75 CNS it was 69.6%; in the assay on SNB-19 CNS, 100%; in the assay with U251 CNS, 99.5%; with PC-3 prostate, 92.6%. In addition, the growth in the assay with SK-MEL-5 melanoma is 103%; in the assay with UACC-62 melanoma it was 100%; in the assay with LOX IMVI melanoma, 100%; with SK-MEL-28 melanoma, 111%.

On to `COc1cc2c(cc1O)CC[C@@H]1C2CC[C@@]2(C)C1CC[C@@H]2O` (stereo partly specified), for which the growth in the assay with HCT-15 colon was 29.9%; with HT29 colon, 22.4%; in the assay with SNB-75 CNS, 3.42% (active); with SNB-19 CNS, 28.9%; in the assay on U251 CNS, 33.5%; in the assay with PC-3 prostate, 19.7%. For the same molecule, the growth is -22.1% (active) with SK-MEL-5 melanoma, 22.2% with UACC-62 melanoma and 48% in the assay on LOX IMVI melanoma.

Take `COc1ncnc2c1cnn2C`: the growth in the assay with HCT-15 colon was 98.9%; in the assay with HT29 colon, 107%; in the assay with SNB-75 CNS, 113%; in the assay on SNB-19 CNS it was 110%; in the assay with U251 CNS, 106%; in the assay with PC-3 prostate it was 101%. Further, the growth was 101% in the assay on SK-MEL-5 melanoma, 98.9% in the assay on UACC-62 melanoma, 98% in the assay with LOX IMVI melanoma and 111% in the assay with SK-MEL-28 melanoma.

Consider `COc1cc2c3c(n(C)c(=O)c2cc1OC)-c1cc2c(cc1C3=O)OCO2`, for which the growth with HCT-15 colon was 81%; with HT29 colon, 47.4%; with SNB-75 CNS it was 10.5%; with SNB-19 CNS it was 54.6%; in the assay on U251 CNS, 36%; in the assay on PC-3 prostate, 46.8%. Moreover, the growth in the assay with SK-MEL-5 melanoma is 63.6%; in the assay with UACC-62 melanoma, 40.1%; with LOX IMVI melanoma it was 39.9%.

With `Nc1ccc(C(=O)c2ccc(N)c(Br)c2)cc1Br`, the growth is 18% with HCT-15 colon; -14.2% (active) in the assay on HT29 colon; -5.35% (active) with SNB-75 CNS; 33.4% in the assay on SNB-19 CNS; 18.2% in the assay with U251 CNS; 22.4% in the assay on PC-3 prostate. The growth with SK-MEL-5 melanoma was 8.91% (active); with UACC-62 melanoma it was 28.7%; in the assay on LOX IMVI melanoma it was 12.9%; in the assay with SK-MEL-28 melanoma, 45%.

Take `O=C(O)C(Cc1ccccc1)C(=O)O`: the growth in the assay with HCT-15 colon was 103%; in the assay on HT29 colon, 123%; in the assay on SNB-75 CNS, 95.9%; in the assay with SNB-19 CNS it was 106%; in the assay with U251 CNS, 108%; in the assay with PC-3 prostate it was 94%. Moreover, the growth with SK-MEL-5 melanoma was 89.6%; with UACC-62 melanoma, 101%; with LOX IMVI melanoma, 100%; in the assay with SK-MEL-28 melanoma it was 113%.
